For 15 molecules, binding signal results are on record in publication PMC12864922, “TDP-43 directly inhibits mRNA accumulation in neurites through modulation of mRNA stability”.

B1: ENSMUSG00000061578.1458|Ksr2|90:94 (ssRNA)
RNA: GGGAGUUCUACAGUCCGACGAUCGCUUCGAUAUCCGCAUGCUAGAAUGAAUGGAUGAUGGAUGAAUGGAUGGGUAGGUGGGUAGAUAGGUAUAUGAAUGAAUGGAUGAAUGGAUGGGUGAAUGGAUGGAUAGCAUACUGAAUAAAUGGAUGGAUGGAUGGAUUGAUUUGUGAAUGAAUGGAUGAAUGGAUGGGUAGGUGGGUGGAUGCAUAGGCAAGUAGAUGAAUGAAUAUGUGGGUAGAAGGGUGAGUGGGUGGAUGAAUGGAUGGAUAGGUUGGUAGGUUAAUGUAUUCGUGGAUGGGUGCUCUUGCGGUCGCACUAGUGUGGAAUUCUCGGGUGUCAAGG
B2: ENSMUSG00000061578.1461|Ksr2|72:76 (ssRNA)
RNA: GGGAGUUCUACAGUCCGACGAUCGCUUCGAUAUCCGCAUGCUAUGAAUGGAUGGGUAGGUGGGUAGAUAGGUAUAUGAAUGAAUGGAUGAAUGGAUGGGUGAAUGGAUGGAUAGCAUACUGAAUAAAUGGAUGGAUGGAUGGAUUGAUUUGUGAAUGAAUGGAUGAAUGGAUGGGUAGGUGGGUGGAUGCAUAGGCAAGUAGAUGAAUGAAUAUGUGGGUAGAAGGGUGAGUGGGUGGAUGAAUGGAUGGAUAGGUUGGUAGGUUAAUGUAUUCGUGGAUGGGUGAAUGGAUGGAUGGAUAGACUCUUGCGGUCGCACUAGUGUGGAAUUCUCGGGUGUCAAGG
B3: ENSMUSG00000061578.1460|Ksr2|78:82 (ssRNA)
RNA: GGGAGUUCUACAGUCCGACGAUCGCUUCGAUAUCCGCAUGCUAGAUGGAUGAAUGGAUGGGUAGGUGGGUAGAUAGGUAUAUGAAUGAAUGGAUGAAUGGAUGGGUGAAUGGAUGGAUAGCAUACUGAAUAAAUGGAUGGAUGGAUGGAUUGAUUUGUGAAUGAAUGGAUGAAUGGAUGGGUAGGUGGGUGGAUGCAUAGGCAAGUAGAUGAAUGAAUAUGUGGGUAGAAGGGUGAGUGGGUGGAUGAAUGGAUGGAUAGGUUGGUAGGUUAAUGUAUUCGUGGAUGGGUGAAUGGAUGGAUGCUCUUGCGGUCGCACUAGUGUGGAAUUCUCGGGUGUCAAGG
B4: ENSMUSG00000061578.1457|Ksr2|1:5;96:100 (ssRNA)
RNA: GGGAGUUCUACAGUCCGACGAUCGCUUCGAUAUCCGCAUGCUACAUACUGAAUGAAUGGAUGAUGGAUGAAUGGAUGGGUAGGUGGGUAGAUAGGUAUAUGAAUGAAUGGAUGAAUGGAUGGGUGAAUGGAUGGAUAGCAUACUGAAUAAAUGGAUGGAUGGAUGGAUUGAUUUGUGAAUGAAUGGAUGAAUGGAUGGGUAGGUGGGUGGAUGCAUAGGCAAGUAGAUGAAUGAAUAUGUGGGUAGAAGGGUGAGUGGGUGGAUGAAUGGAUGGAUAGGUUGGUAGGUUAAUGUAUUCGUGGACUCUUGCGGUCGCACUAGUGUGGAAUUCUCGGGUGUCAAGG
B5: ENSMUSG00000061578.1464|Ksr2 (ssRNA)
RNA: GGGAGUUCUACAGUCCGACGAUCGCUUCGAUAUCCGCAUGCUAGGUAGAUAGGUAUAUGAAUGAAUGGAUGAAUGGAUGGGUGAAUGGAUGGAUAGGUAUGUGAAUAAAUGGAUGGAUGGAUGGAUUGAUUUGUGAAUGAAUGGAUGAAUGGAUGGGUAGGUGGGUGGAUGCAUAGGCAAGUAGAUGAAUGAAUAUGUGGGUAGAAGGGUGAGUGGGUGGAUGAAUGGAUGGAUAGGUUGGUAGGUUAAUGUAUUCGUGGAUGGGUGAAUGGAUGGAUGGAUAGAUAGAUGGGAAGGUGGAUGCUCUUGCGGUCGCACUAGUGUGGAAUUCUCGGGUGUCAAGG
B6: ENSMUSG00000061578.1464|Ksr2|54:58 (ssRNA)
RNA: B5 RNA with G97C, U98A, A99U, U100A, G101C
B7: ENSMUSG00000029636.187|Wasf3 (ssRNA)
RNA: GGGAGUUCUACAGUCCGACGAUCGCUUCGAUAUCCGCAUGCUAAAUUUUAAAAAGUACCUCACAAGAUAAACUUGAUUCAGCCAGUUGCCCGGGCAGAGACCUGACUUCCCCUCUCCUGCCCUGAUCCUUUUUACCAAAUGGCGAUUCCAUAGUCCUGGCUGAGGCAGGGGCUCAAAGUCCAGUGUCUGCUUUGCAAUUCUGGAAGGACAGCUGCUUAUUUAAAUAAGUCUGUGAUAUCCGCAGGCUUGGGUUACAGGGAGGACCUUGCAGAGGGACCAGGACACUGCCUUCCCUUAGGUGCACUCUUGCGGUCGCACUAGUGUGGAAUUCUCGGGUGUCAAGG
B8: ENSMUSG00000043670.283|Diras1 (ssRNA)
RNA: GGGAGUUCUACAGUCCGACGAUCGCUUCGAUAUCCGCAUGCUAGAGAGGGAGGGAGAGUGGGAGGUAGAAUGAGAGAGAGUGUGUAUUGGAAGGGAGAGAGAGAGUGUGAGAGAGUGUGAGAGAGAGACAGAGACAGAGAUAAAGGAGAUAAAGAGAGACAAAGACAUGGUCACAAAGAGACAGAGAAGCAGAAAGAAGGCUGAAGCCAGAUGACCAAGUAGGCCGGACCCCACUGUGUUCCCUUCUGUGUGCCAGGCACAGGGAGAGCCACAGCCUGAAGCCUGAGUCUGAGCAUAGCUGAGCUCUUGCGGUCGCACUAGUGUGGAAUUCUCGGGUGUCAAGG
B9: ENSMUSG00000043670.284|Diras1 (ssRNA)
RNA: GGGAGUUCUACAGUCCGACGAUCGCUUCGAUAUCCGCAUGCUAGAGGGAGAGUGGGAGGUAGAAUGAGAGAGAGUGUGUAUUGGAAGGGAGAGAGAGAGUGUGAGAGAGUGUGAGAGAGAGACAGAGACAGAGAUAAAGGAGAUAAAGAGAGACAAAGACAUGGUCACAAAGAGACAGAGAAGCAGAAAGAAGGCUGAAGCCAGAUGACCAAGUAGGCCGGACCCCACUGUGUUCCCUUCUGUGUGCCAGGCACAGGGAGAGCCACAGCCUGAAGCCUGAGUCUGAGCAUAGCUGAGCCCUGACUCUUGCGGUCGCACUAGUGUGGAAUUCUCGGGUGUCAAGG
B10: ENSMUSG00000058297.290|Spock2 (ssRNA)
RNA: GGGAGUUCUACAGUCCGACGAUCGCUUCGAUAUCCGCAUGCUAAGAGAGAGAGAGAGAGAGAAAGAGAGAGAGAAUGAGAGAGAAUGAGAGAGAGAAUACCCGAGGGCCACCCUGAUGCCCAGGAAGAGUGAGGGCAGCCCCCUGUGUGGUGGAAGAGGCUGGGCAGCUAGCUACUGGGGACCUUGUGCUGAGGCUUCCAGGACAAAGCCCCAGUCUGGCUCUCCCCCAGCCUCUCAGGGGCACUGGCUGGUCACAUCCACUGAGUAUUGAUCGGUUGGACUUUAGGGAAGAGCCUCCUCCUUCUCUUGCGGUCGCACUAGUGUGGAAUUCUCGGGUGUCAAGG
B11: ENSMUSG00000058297.293|Spock2 (ssRNA)
RNA: GGGAGUUCUACAGUCCGACGAUCGCUUCGAUAUCCGCAUGCUAAAAGAGAGAGAGAAUGAGAGAGAAUGAGAGAGAGAAUACCCGAGGGCCACCCUGAUGCCCAGGAAGAGUGAGGGCAGCCCCCUGUGUGGUGGAAGAGGCUGGGCAGCUAGCUACUGGGGACCUUGUGCUGAGGCUUCCAGGACAAAGCCCCAGUCUGGCUCUCCCCCAGCCUCUCAGGGGCACUGGCUGGUCACAUCCACUGAGUAUUGAUCGGUUGGACUUUAGGGAAGAGCCUCCUCCUUCCCAUUCCUUUCUGCCACCUCUUGCGGUCGCACUAGUGUGGAAUUCUCGGGUGUCAAGG
B12: ENSMUSG00000058297.289|Spock2 (ssRNA)
RNA: GGGAGUUCUACAGUCCGACGAUCGCUUCGAUAUCCGCAUGCUAAGAGAGAGAGAGAGAGAGAGAGAGAAAGAGAGAGAGAAUGAGAGAGAAUGAGAGAGAGAAUACCCGAGGGCCACCCUGAUGCCCAGGAAGAGUGAGGGCAGCCCCCUGUGUGGUGGAAGAGGCUGGGCAGCUAGCUACUGGGGACCUUGUGCUGAGGCUUCCAGGACAAAGCCCCAGUCUGGCUCUCCCCCAGCCUCUCAGGGGCACUGGCUGGUCACAUCCACUGAGUAUUGAUCGGUUGGACUUUAGGGAAGAGCCUCCUCUUGCGGUCGCACUAGUGUGGAAUUCUCGGGUGUCAAGG
B13: ENSMUSG00000058297.287|Spock2 (ssRNA)
RNA: GGGAGUUCUACAGUCCGACGAUCGCUUCGAUAUCCGCAUGCUAAGAGAGAGAGAGAGAGAGAGAGAGAGAGAGAGAGAGAAAGAGAGAGAGAAUGAGAGAGAAUGAGAGAGAGAAUACCCGAGGGCCACCCUGAUGCCCAGGAAGAGUGAGGGCAGCCCCCUGUGUGGUGGAAGAGGCUGGGCAGCUAGCUACUGGGGACCUUGUGCUGAGGCUUCCAGGACAAAGCCCCAGUCUGGCUCUCCCCCAGCCUCUCAGGGGCACUGGCUGGUCACAUCCACUGAGUAUUGAUCGGUUGGACUUUACUCUUGCGGUCGCACUAGUGUGGAAUUCUCGGGUGUCAAGG
B14: ENSMUSG00000043670.285|Diras1 (ssRNA)
RNA: GGGAGUUCUACAGUCCGACGAUCGCUUCGAUAUCCGCAUGCUAGAGUGGGAGGUAGAAUGAGAGAGAGUGUGUAUUGGAAGGGAGAGAGAGAGUGUGAGAGAGUGUGAGAGAGAGACAGAGACAGAGAUAAAGGAGAUAAAGAGAGACAAAGACAUGGUCACAAAGAGACAGAGAAGCAGAAAGAAGGCUGAAGCCAGAUGACCAAGUAGGCCGGACCCCACUGUGUUCCCUUCUGUGUGCCAGGCACAGGGAGAGCCACAGCCUGAAGCCUGAGUCUGAGCAUAGCUGAGCCCUGACCUCUACUCUUGCGGUCGCACUAGUGUGGAAUUCUCGGGUGUCAAGG
B15: ENSMUSG00000058297.292|Spock2 (ssRNA)
RNA: GGGAGUUCUACAGUCCGACGAUCGCUUCGAUAUCCGCAUGCUAAGAGAGAAAGAGAGAGAGAAUGAGAGAGAAUGAGAGAGAGAAUACCCGAGGGCCACCCUGAUGCCCAGGAAGAGUGAGGGCAGCCCCCUGUGUGGUGGAAGAGGCUGGGCAGCUAGCUACUGGGGACCUUGUGCUGAGGCUUCCAGGACAAAGCCCCAGUCUGGCUCUCCCCCAGCCUCUCAGGGGCACUGGCUGGUCACAUCCACUGAGUAUUGAUCGGUUGGACUUUAGGGAAGAGCCUCCUCCUUCCCAUUCCUUUCCUCUUGCGGUCGCACUAGUGUGGAAUUCUCGGGUGUCAAGG

Positions count from the first letter of the chain named. Whole data set: some 9,900 sequences, median “r (bound/input frequency ratio)” near 0.7, cut for the highest 2% near 6.5. Many of the other results were omitted from the sample, so the highest values are more common in it than they were.

Chain of TDP-43 (Q13148 whole entry): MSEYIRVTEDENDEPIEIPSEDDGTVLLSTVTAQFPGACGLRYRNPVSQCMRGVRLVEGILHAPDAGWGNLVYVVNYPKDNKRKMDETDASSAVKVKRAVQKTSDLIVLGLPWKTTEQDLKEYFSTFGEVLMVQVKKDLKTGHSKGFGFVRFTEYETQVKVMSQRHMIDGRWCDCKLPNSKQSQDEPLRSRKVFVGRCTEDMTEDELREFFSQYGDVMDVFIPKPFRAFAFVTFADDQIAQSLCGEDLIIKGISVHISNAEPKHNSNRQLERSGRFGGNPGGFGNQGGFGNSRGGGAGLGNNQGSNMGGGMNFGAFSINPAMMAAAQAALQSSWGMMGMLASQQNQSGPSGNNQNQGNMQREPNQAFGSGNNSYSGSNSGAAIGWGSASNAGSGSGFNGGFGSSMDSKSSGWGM

The target of the assay is TDP-43 (Homo sapiens, UniProt Q13148 1-414). Nature of the assay: RNA Bind-n-Seq with designed 260-mer pool; 25 mM Tris-HCl, 150 mM KCl, 3 mM MgCl2, BSA (printed 500 mg/mL), 20 units/mL SUPERase IN; pH not stated; 500 nM RNA pool, 1 h, 4 C; TDP-43 5, 50, 500 nM; high values mean tight binding. As to conditions: protein: recombinant; tags: SBP (GST cleaved off with PreScission; pGEX-GST-SBP). In outline:
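In 25 mM Tris-HCl, 150 mM KCl, 3 mM MgCl2, BSA and SUPERase IN, 500 nM of an in vitro-transcribed 260-nt 3′ UTR oligo pool was incubated for 1 h at 4 °C with SBP-tagged TDP-43 (5, 50 or 500 nM) captured on streptavidin beads. RNA remaining after washes was biotin-eluted, reverse transcribed, PCR-amplified and sequenced. Binding, R, is the bound-sample abundance of each oligo, normalized to mapped reads, divided by its abundance in input. Each duplicate used a separate, independent protein batch.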
For the molecule B1, the binding signal was 6.91 R (bound/input frequency ratio). B2: the binding signal was 4.58 R (bound/input frequency ratio). The value for B3 was 5.37 R (bound/input frequency ratio). B4: the binding signal is 5.06 R (bound/input frequency ratio). With B5, the binding signal was 5.55 R (bound/input frequency ratio).

Consider B6, for which the binding signal was 7.9 R (bound/input frequency ratio).

Regarding B7, the binding signal was 0.317 R (bound/input frequency ratio). For the molecule B8, the binding signal was 4.07 R (bound/input frequency ratio). For B9, the binding signal was 5.75 R (bound/input frequency ratio). For the molecule B10, the binding signal was 8.79 R (bound/input frequency ratio).

On to B11, for which the binding signal is 2.36 R (bound/input frequency ratio). Turning to B12, the binding signal is 7.91 R (bound/input frequency ratio).

With B13, the binding signal is 7.5 R (bound/input frequency ratio). For the molecule B14, the binding signal is 6.66 R (bound/input frequency ratio).

For the molecule B15, the binding signal was 6.42 R (bound/input frequency ratio).
